From PubChem BioAssay
CtBP-E1A blk – qHTS Assay for Inhibitors of the CtBP/E1A Interaction; CtBP / adenovirus E1A interaction (AlphaScreen); AlphaScreen GST-E1A/His-CtBP binding, 1536-well; active compounds read low; activity change, % (test concentration not listed); actives 0.49% (n = 340,000); in the data active = activity change below about -65%; inconclusive = mostly about -30% to -63%
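Homogeneous bead-based format: GST-tagged E1A captured on glutathione donor beads, His-tagged CtBP on nickel acceptor beads; compounds precede bead addition by 2 h at 37 °C.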
CBFb-RUNX1 inh – qHTS Assay for Compounds Blocking the Interaction Between CBF-beta and RUNX1 for the Treatment of Acute Myeloid Leukemia; AlphaScreen CBFb-His/RUNX1-biotin binding, biochemical; Potency, µM (series often up to 59.8 µM), usual class: inhibitors; 230,000 tested, under 10 active
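Read-out: AlphaScreen. Format: His-CBF-beta with biotinylated RUNX1 (30 nM each) preincubated 20 min, compound 15 min, Ni-chelate plus streptavidin beads 90 min; room temperature throughout.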
MBNL1 CUG block – qHTS Assay for Inhibitors of MBNL1-poly(CUG) RNA binding; Muscleblind-like protein 1 (Homo sapiens), Q9NR56; TR-FRET MBNL1-His/biotin-(CUG)12 binding, 665/545 ratio; Potency, µM (doses to about 57.5 µM), actives largely listed as inhibitors; actives 0.036% (n = 280,000); AID 2675, 2010; active = well fitted inhibition curve with a large enough effect in the signal ratio, with a control signal flat, not every such curve was filed as active; inconclusive = small, poorly fitted or top-dose-only effect, or effect the other way, or a change in a side signal; inactive = no such curve, though single readings can be large or run the other way; the % refers to the signal ratio
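His-tagged MBNL1 binding to biotinylated (CUG)12 RNA was measured by TR-FRET using terbium anti-His antibody (0.055 ng/ul final) and streptavidin-XL665 (5 nM final). Compounds were titrated 92 nM to 58 uM; 60 min at room temperature.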
Six1-Eya2 blk – qHTS Assay for Inhibitors of the Six1/Eya2 Interaction. Homeobox protein SIX1 (Homo sapiens) + Protein phosphatase EYA2 (Homo sapiens), …. AlphaScreen GST-Six1/His-Eya2 binding, biochemical; active compounds read low. activity change, % (test concentration not listed). actives 0.56% (n = 360,000). AID 651725, 2012; in the data active = activity change below about -65%; inconclusive = mostly about -30% to -63%
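AlphaScreen luminescence read after one hour at 37 °C in darkness. Pin-transferred compounds met GST-Six1 and His-Eya2 protein (5X stock 250 nM/500 nM) plus glutathione donor and Ni-chelate acceptor beads (5X, 50 ug/mL).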
Gal4-VP16 FLuc – VP16 counterscreen qHTS for inhibitors of ROR gamma transcriptional activity | Drosophila S2 Gal4-VP16 UAS-luciferase, luminescence, 20 h | Potency, µM (doses to about 53.6 µM), most hits filed as inhibitors | actives 3.5% (n = 310,000) | AID 2546, 2010;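 note: Gal4-VP16 expression switched on by copper sulfate through the metallothionein promoter; nearly all actives have a fitted effect of over 50% in size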
RORg inh – qHTS for inhibitors of ROR gamma transcriptional activity | Potency, µM (highest dose often 53.6 µM), most hits filed as inhibitors | AID 2551, 2010 | actives 5.4% (n = 310,000) | Drosophila S2 Gal4-RORgamma UAS-luciferase reporter, 20 h; note: nearly all actives have a fitted effect of over 60% in size
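ROR gamma transcriptional activity was tracked as Gal4-UAS luciferase output in stably transfected Drosophila Schneider cells, with compound added 1 hr before 700 uM copper sulfate induction and a 20 hr ambient-temperature incubation.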
Hits are given with their value; i = inactive; ? = inconclusive; nt = no result shown. This is a sample that favours compounds with a hit; in the whole collection about 5.5% have one here. Unless noted, calls come from the whole dose curve; as a rule, active = well fitted curve in the direction sought with a large enough effect; inconclusive = small, poorly fitted or top-dose-only effect, or another doubt; inactive = no such curve, though single readings can be large; an effect the other way counts as inactive or inconclusive.

SMILES | CtBP-E1A blk | CBFb-RUNX1 inh | MBNL1 CUG block | Six1-Eya2 blk | Gal4-VP16 FLuc | RORg inh
COc1cc2c(C#N)c(N3CCOCC3)nc(N)c2c(N)n1 | i | i | i | i | ? | i
CCOC(=O)c1sc2ncnc(NCc3ccco3)c2c1C | i | i | i | i | 11.2µM | 7.94µM
COc1cc(OC)c2cc(C(=O)N/N=C/c3cccc(OC)c3O)[nH]c2c1 | -76 | i | i | ? | 4.5µM | 2.2µM
CCn1cc(C(=O)O)c(=O)c2cnc(N3CCCC3)nc21 | nt | i | nt | nt | i | i
CN(C)c1ccc(CNc2ncc(Br)cc2Br)cc1 | ? | i | i | -66 | i | ?
COc1ccc(C(=O)N/C(=C\c2ccco2)C(=O)NCc2ccco2)cc1 | i | nt | i | i | i | i
CC(C)c1ccc(O)c(NC(=S)NC(=O)CCc2ccccc2)c1 | i | i | i | i | i | 12.6µM
Fc1ccc(CCN2CCN=C2Nc2ccccc2)cc1 | i | nt | nt | i | nt | nt
O=C1CC(c2ccccc2)n2nc(NC(=O)c3ccccn3)nc2N1 (configuration not stated) | ? | i | i | -75 | i | i
COc1ccc(C(C)C)cc1S(=O)(=O)NCc1ccccn1 | i | i | i | i | i | 13µM
CC1=C(C(N)=O)C(c2ccccn2)n2nc(SCc3ccccc3Cl)nc2N1 (configuration not stated) | i | i | i | i | i | i
COC(=O)[C@H]1C[C@H](C(=O)O)[C@@H](C)C1(C)C | i | nt | nt | i | nt | nt
N/C(=N\OC(=O)c1cc(Br)ccc1Cl)c1ccccn1 | i | i | i | i | ? | i
O=C(NC1CCCCCC1)c1cc2ccccc2oc1=O | i | nt | i | i | ? | 10µM
C=CCOc1ccccc1C(=O)/C=C1/C(=O)Nc2ccccc21 | i | nt | i | i | 13µM | 5.6µM
CCOC(=O)[C@]12CCCC=C1N(Cc1ccc3c(c1)OCO3)C(=O)[C@H](CC(=O)NCc1ccc(C)o1)C2 | i | nt | nt | i | nt | nt
Cc1nn(C)cc1/C=N/NC(=S)Nc1ccccc1 | i | i | i | i | 2.2µM | 0.89µM
O=C(CCCc1ccccc1)c1ccc2c(c1)OCCO2 | i | ? | i | i | 2.2µM | 1.1µM
O=[N+]([O-])c1cccc(/C=C/C=N/Nc2nc(N3CCCCC3)nc(N3CCCCC3)n2)c1 | i | i | i | i | i | 7.94µM
CC#CCOCC1CN(C)C(=O)O1 (configuration not stated) | i | nt | nt | i | nt | nt
C=CCNC(=S)NNc1nc2c(c(=O)[nH]1)C1(CCCC1)Cc1ccccc1-2 | i | i | i | i | 3.2µM | 2.8µM
Cc1cccc(N(C(=O)C(F)(F)F)C(C(=O)NC2CCCCC2)c2cccs2)c1 (configuration not stated) | i | i | i | i | ? | i
Cc1cc(NC(=O)c2ccc(C)s2)n(-c2nc3ccccc3[nH]2)n1 | nt | i | i | i | i | i
CCCCc1ccc(NC(=O)COc2ccc(C(=O)Nc3ccccc3OCC)cc2)cc1 | i | i | i | i | 10µM | ?
CC(C)C(=O)Nc1sc2c(c1-c1nc3ccccc3[nH]1)CCCC2 | i | i | i | i | i | 11µM
CCCCOCCCNC(=O)C[C@@H]1C[C@@]2(C(=O)OCC)CCC=C2N(Cc2ccco2)C1=O | i | nt | nt | i | nt | nt
CCOC(=O)c1ccc(-c2ccc(/C=C(\C#N)C(=O)NCc3cccs3)o2)cc1 | i | i | nt | i | 3.16µM | ?
COc1ccccc1-c1nnc(SCC(=O)NC2CCS(=O)(=O)C2)n1N (configuration not stated) | i | i | i | i | i | i
